Data taken from PubChem BioAssay AID1362 (SRMLSC, 2008).
Hit rate of the full screen: of about 190,000 compounds, about 4,000 (2.1%) were called active. Rule as the data show it: active = inhibition above about 58%; inactive = the rest, inconclusive results apart; tested in S. cerevisiae. Only a selection was taken, and actives are over-represented in it overall.

Assay: growth inhibition of WT strain, primary screen, mitochondrial fusion inhibitor project, WT and mutant strains, chemical genetic (AID 1362)
Conditions: mitochondrial fusion phenotypic screen, at 10 µM
[1] = WT strain, growth inhibition, stronger effect = higher value

SMILES	inhibition [1]	inhibition (mutant strain inhibition)
Cc1ccc(-c2csc(NC(=O)c3cnccn3)n2)cc1C	-10.3% (inactive)	14.6%
COc1ccc(CC2(CO)CCN(Cc3cnn(C)c3)CC2)cc1	12.1% (inactive)	-0.62%
CC(O)CNCCOc1cccc(Oc2ccccc2)c1 (stereo not drawn)	-0.49% (inactive)	17.6%
Cc1nc(-c2ccc(Cl)cc2)sc1C(=O)CBr	29.8% (inactive)	16%
CN(C)c1ccc(C=NCCc2ccc(S(N)(=O)=O)cc2)cc1	-3.5% (inactive)	-12.7%
COC(=O)NC1(C(F)(F)F)NC(=O)N(C2CCCCC2)C1=O (stereo not drawn)	6.22% (inactive)	-5.73%
COc1ccc(C(=O)Nc2ccc(N3CCC(C)CC3)cc2)cc1Br	-5.4% (inactive)	7.51%
CC1CCN(C(=S)c2cccc(O)c2)CC1	-7.57% (inactive)	21.7%
COc1cc(NC(=O)c2ccccc2NS(=O)(=O)c2ccc(Cl)s2)cc(OC)c1	67.2% (active)	46.5%
CSc1cccc(NC(=S)N(C(C)C)C(C)c2ccccn2)c1 (stereo not drawn)	31.2% (inactive)	20.5%
c1ccc2c(NC3C4CC5CC(C4)CC3C5)nc(N3CCOCC3)nc2c1 (stereo not drawn)	69.3% (active)	45.5%
c1ccc(-c2cc3c(NCC4COc5ccccc5O4)ncnc3s2)cc1 (stereo not drawn)	82% (active)	45.9%
COc1ccc(-n2cc(CN(C)Cc3n[nH]c(=O)[nH]3)c(-c3cccc(F)c3)n2)cc1	7.75% (inactive)	8.93%
CCOC(=O)c1cc2cc(-c3c(C(=O)OCC)oc4cc(O)cc(O)c4c3=O)ccc2o1	-4.08% (inactive)	-39.7%
Cc1cccc(-c2ncc(CN3CCC(CO)(CCCc4ccccc4)CC3)cn2)c1	84.8% (active)	70.5%
CCc1ccccc1NC(=S)N(CCN1CCCCCC1)Cc1ccco1	-9.37% (inactive)	22.4%
Cc1cc2c(cc1C)[n+](C)cn2CC(O)COCC1CC=CCC1 (stereo not drawn)	0.89% (inactive)	-7.37%
O=C(Nc1ccc2cn[nH]c2c1)c1ccc(S(=O)(=O)N2CCOCC2)cc1	2.7% (inactive)	11.1%
Cc1[nH]n(-c2cccc(Cl)c2)c(=O)c1/C=N/n1c(C)nc2ccccc2c1=O	-0.49% (inactive)	-9.97%
CCc1nnc(NS(=O)(=O)c2ccc(N=Cc3c(C)[nH]n(-c4ccc(C)cc4)c3=O)cc2)s1	40.8% (inactive)	28.3%
N#Cc1cccc(Nc2c3c(nc4ccccc24)CCCC3)c1	-0.59% (inactive)	6.35%
CN(C)CCOc1ccc(Cl)cc1C(C)(C)C	27.8% (inactive)	4.52%
CC(Nc1nc(N2CCOCC2)nc2ccccc12)c1ccccc1 (stereo not drawn)	7.41% (inactive)	-4.07%
CC(C)c1ccc(Nc2nnc(SCC(=O)c3nnc(-c4ccccc4)o3)s2)cc1	70.5% (active)	55.7%
CSc1cc(C)[nH]c(=O)n1	-8.71% (inactive)	-7.11%
CCSC1=NCCN1C(=O)c1ccc(S(=O)(=O)N(CC)CC)cc1	1.64% (inactive)	-5.04%
Cc1cc(C)nc(Nc2cc([N+](=O)[O-])ccc2C)n1	-4.85% (inactive)	9.39%

SMILES	inhibition [1]	inhibition (mutant strain inhibition)
CCN(CC)C(=O)Oc1ccc(OC(=O)N(CC)CC)cc1	-3.56% (inactive)	8.46%
Cc1csc(Nc2ccc(Cl)cc2)[n+]1-c1ccc(Cl)cc1	78.4% (active)	70%
CC(C(=O)N=Nc1c(O)n(C)c2ccc(Br)cc12)n1cnc2ccccc2c1=O (stereo not drawn)	17.8% (inactive)	30.6%
O=C(N/N=C/c1ccc([N+](=O)[O-])cc1)C(=O)N1CCCC1	11.1% (inactive)	10.6%
CN(C)S(=O)(=O)N1CCN(c2ccc([N+](=O)[O-])cc2)CC1	-1.29% (inactive)	-1.53%
Clc1ccc(-c2csc(-c3ccncc3)n2)cc1	25.2% (inactive)	28.4%
CC(C)OCC(O)CN1CCN(C(c2ccccc2)c2ccccc2)CC1 (stereo not drawn)	11% (inactive)	3.96%
NC(=O)C[n+]1cccc(C(N)=O)c1	-12.7% (inactive)	-23.1%
CC12CCC(C(=O)N(c3cccc(Cl)c3)C1=O)C2(C)C (stereo not drawn)	15.3% (inactive)	1.52%
C/C(=N/NC(=O)c1ccc(Br)o1)c1ccc(C)o1	-7.01% (inactive)	-8.07%
O=C(Nc1nnc(-c2ccccc2)o1)c1cc(-c2cccs2)nc2ccccc12	70.4% (active)	64.4%
COc1cccc(/C=C/C(=O)Nc2ccc3c(c2)OCCO3)c1	19.1% (inactive)	5.63%
CCOC(=O)C1CCc2nc3ccccc3c(=O)n21 (stereo not drawn)	96.7% (active)	18.1%
CCCOc1ccc(C(=O)C(CCC(CNCC)C(=O)c2ccc(OCCC)cc2)CNCC)cc1 (stereo not drawn)	72.9% (active)	35.9%
Cc1cc(OCCOc2cccc3cccnc23)c(C)cc1Cl	14.6% (inactive)	20.4%
N=C(N)SCc1cccc2ccccc12	41% (inactive)	10.9%
Cc1cccc(NC(=S)N2CCCC(c3nc4ccccc4[nH]3)C2)c1 (stereo not drawn)	-10.4% (inactive)	0.82%
CCCc1cc(-c2n[nH]c(=S)n2Cc2ccccc2)cs1	65.6% (active)	36.1%
Cc1cc(C(F)F)n2nc(C(=O)Nc3ccc(S(=O)(=O)NC45CC6CC(CC(C6)C4)C5)cc3)nc2n1	-1.63% (inactive)	-19.6%
Cc1noc(COc2ccccc2OCC(O)CNC(C)(C)C)n1 (stereo not drawn)	-1.99% (inactive)	-4.87%
O=C(CN(CC1CCCO1)C(=O)CNS(=O)(=O)c1ccc(F)cc1)NCc1ccco1 (stereo not drawn)	-16.3% (inactive)	-1.9%
O=C(N/N=C/C=C/c1ccccc1)C1CC1(c1ccccc1)c1ccccc1 (stereo not drawn)	17.1% (inactive)	-3.76%
Cc1nnc(CN(C)Cc2cn[nH]c2-c2ccc(-c3ccccc3)cc2)o1	6.53% (inactive)	-1.49%
Cc1ccc(Cl)cc1NC(=S)N(CCN(C)C)Cc1cccs1	3.98% (inactive)	13.3%
CCOC(=O)N1CCN(C(=S)Nc2ccc(C)cc2C)CC1	7.78% (inactive)	3.64%
c1ccc(CN2CCC(N=C3NN=C(c4ccc5c(c4)OCCO5)CS3)CC2)cc1	10.8% (inactive)	33%
O=C(COC(=O)c1ccc(O)cc1)Nc1nccs1	-7.58% (inactive)	1.79%
